Source: PubChem BioAssay (NCI)
This is part of a sample that, as a whole, favours compounds with a hit. Of some 83,000 tested, about 20% had one in any assay.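 For each line, cells grew in 96-well plates with the test compound present at a single concentration for 48 hours.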 A number with no mark means an inactive call. Active and inactive are the calls of the source. Rule for the calls: active = growth percent below 10; inactive = the rest.

Key:
Test in all cases: NCI-60 one-dose screen, 48 h (100 = growth as untreated, 0 = no growth, -100 = all killed)
Conditions in all cases: 10 µM unless noted
RPMI-8226 leukemia = system: RPMI-8226 leukemia
OVCAR-8 ovarian = system: OVCAR-8 ovarian
OVCAR-5 ovarian = system: OVCAR-5 ovarian
OVCAR-4 ovarian = system: OVCAR-4 ovarian
SK-OV-3 ovarian = system: SK-OV-3 ovarian
IGROV1 ovarian = system: IGROV1 ovarian
OVCAR-3 ovarian = system: OVCAR-3 ovarian
HS 578T breast = system: HS 578T breast
NCI/ADR-RES ovarian = system: NCI/ADR-RES ovarian
T-47D breast = system: T-47D breast
BT-549 breast = system: BT-549 breast
MDA-MB-435 melanoma = system: MDA-MB-435 melanoma
SW-620 colon = system: SW-620 colon
MCF7 breast = system: MCF7 breast
HCT-116 colon = system: HCT-116 colon
HCC-2998 colon = system: HCC-2998 colon
KM12 colon = system: KM12 colon
SR leukemia = system: SR leukemia

SMILES	growth (RPMI-8226 leukemia)	growth (OVCAR-8 ovarian)	growth (OVCAR-5 ovarian)	growth (OVCAR-4 ovarian)	growth (SK-OV-3 ovarian)	growth (IGROV1 ovarian)	growth (OVCAR-3 ovarian)	growth (HS 578T breast)	growth (NCI/ADR-RES ovarian)	growth (T-47D breast)	growth (BT-549 breast)	growth (MDA-MB-435 melanoma)	growth (SW-620 colon)	growth (MCF7 breast)	growth (HCT-116 colon)	growth (HCC-2998 colon)	growth (KM12 colon)	growth (SR leukemia)
O=C(Nc1ccc(Br)cc1)c1ccc(Cl)c(Cl)c1	-6.3% (active)	89.3%	72%	28.8%	63.7%	66.7%	16%	79.6%	36.6%	5.65% (active)	60.6%	31.4%	34.7%	20.1%	20.8%	67.7%	9.99% (active)	–
CCOC(=O)c1ccc2c(c1)[n+](=O)c(C(=O)c1ccc3ccccc3c1)c(C(F)(F)F)n2[O-]	-66.8% (active)	3.25% (active)	-98.5% (active)	-65.8% (active)	-100% (active)	-82.9% (active)	-99.6% (active)	-45.7% (active)	-86.4% (active)	-91.1% (active)	-48.5% (active)	-78% (active)	-89.6% (active)	-93.1% (active)	-100% (active)	-97.6% (active)	-92% (active)	–
C=CCN(CC#N)CC=C	–	100%	102%	–	116%	120%	119%	121%	115%	101%	116%	101%	107%	95%	98.1%	118%	108%	93.2%
O=C(Cc1ccc([N+](=O)[O-])cc1)Oc1ccccc1	–	107%	115%	111%	–	123%	119%	109%	113%	109%	106%	122%	114%	107%	114%	–	118%	96.7%
Cc1ccc(Nc2cc(Cl)c([N+](=O)[O-])cc2[N+](=O)[O-])cc1	–	26.8%	46.3%	–	83.5%	27.7%	0.375% (active)	92.1%	26.5%	1.27% (active)	31.3%	10.2%	9.72% (active)	25.9%	7.86% (active)	42.4%	45.9%	4.96% (active)
COc1ccc(/C=C/c2nc(NCCCN(C)C)c3ccccc3n2)cc1	0.379% (active)	79.8%	76.9%	62.9%	121%	49.9%	79.4%	90.5%	87.9%	81.1%	47.3%	-57.9% (active)	4.57% (active)	-67% (active)	38%	28.3%	32.1%	–
CCCCCCCCCCCC1=NC(C)(C)CN1C(C)C	–	58.7%	74.6%	50.7%	75.9%	32.5%	48.3%	53.2%	47.3%	36.3%	77.9%	11.2%	47.8%	27.8%	21.5%	-58.5% (active)	25.3%	–
N=c1nc(N2CCCCC2)cc(N)n1O	109%	103%	103%	92.5%	103%	118%	112%	109%	122%	100%	106%	107%	109%	84.2%	–	105%	107%	–
COc1cc2ccc(C(C)=O)cc2cc1OC	105%	–	92.3%	120%	95.6%	106%	100%	97.1%	103%	93.1%	90.8%	–	98.5%	97.9%	103%	–	105%	–
CCCCCCCCCCCC1=NC(C)(C)CN1CCO	–	78.1%	92%	72.6%	97%	38.5%	81%	59.3%	90.3%	65.2%	80.6%	8.66% (active)	23.1%	30.3%	17.8%	-17.5% (active)	29.1%	–
NNc1ccc(S(N)(=O)=O)cc1	82.4%	–	102%	110%	104%	110%	111%	110%	94.2%	–	101%	104%	97.3%	98%	90.7%	86.8%	105%	–
O=C(N/N=C/c1ccc([N+](=O)[O-])o1)c1ccc(O)cc1	–	17.6%	78.7%	42%	63.8%	30.5%	–	–	36.6%	44.2%	59.4%	-79.5% (active)	18.2%	26.1%	11.4%	62.9%	33%	–
FC(F)(F)c1cc(-c2nnc3n2N=C(Cl)CS3)cc(C(F)(F)F)c1	95.6%	–	114%	123%	99.9%	114%	116%	105%	99.1%	84.5%	88.4%	–	89.7%	94.3%	90.5%	–	109%	–
O=C(Nc1cccc(-n2ccc3c(NC(=O)c4ccccc4)nccc32)c1)c1ccc(Cl)c(Cl)c1	-51.3% (active)	–	-36.4% (active)	-88.7% (active)	–	-52.1% (active)	-81.3% (active)	–	-28.1% (active)	-55.4% (active)	-75.7% (active)	-78.1% (active)	-80.3% (active)	-83.6% (active)	-97.6% (active)	-90.9% (active)	-75.2% (active)	–
COc1ccc(-n2nc(C(=O)Nc3ccc(F)cc3)nc2-c2cc(OC)c(OC)c(OC)c2)cc1	96.8%	–	97.8%	90.5%	–	98.1%	92.4%	89.3%	85%	75.3%	73%	–	96.6%	91.8%	80.9%	–	96%	–
O=C(c1ccc(OCCN2CCCCC2)cc1)c1c(-c2ccc(O)cc2)sc2cc(O)ccc12	82.9%	86.8%	124%	72.8%	100%	76.1%	91.8%	–	91.5%	65.5%	66.4%	90.5%	98.2%	31.9%	76.2%	103%	103%	–
O=C1/C=C/[C@@H](O)[C@@H]2C[C@@H](O)C[C@H]2/C=C/CCC[C@H]([C@@H](O)CO)O1	112%	82%	98.5%	72.8%	91.6%	98.5%	–	53.5%	90.1%	81.8%	75.8%	83%	104%	45.1%	93.8%	84.6%	63.5%	–
COc1ccc(Nc2nc(N)nc3c(=O)[nH]ccc23)cc1	97.3%	107%	107%	111%	107%	87.5%	–	118%	100%	–	102%	113%	99.5%	79.7%	83.7%	107%	104%	–
C=C(C)[C@@H]1CC[C@]2(C(=O)NS(=O)(=O)c3ccccc3)CC[C@]3(C)[C@H](CC[C@@H]4[C@@]5(C)CC[C@H](OC(=O)NS(=O)(=O)c6ccccc6)C(C)(C)[C@@H]5CC[C@]43C)[C@@H]12	-55.3% (active)	18.4%	15.5%	38.1%	29.7%	17.6%	-31.3% (active)	14.5%	17.1%	–	-0.983% (active)	12.8%	16.6%	2.66% (active)	–	–	4.05% (active)	–
CCCCCCCCCCCCCC	103%	–	108%	103%	104%	117%	122%	106%	96.9%	101%	112%	104%	104%	91.1%	102%	97.8%	115%	–
